Consider 18 compounds from PubChem BioAssay AID434927 (Sanford-Burnham Center for Chemical Genomics, 2010).

Active and inactive are the calls of the source.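 Rule for the calls: active = inhibition above about 23% in any of six single-dose repeats (limit read from the data); inactive = the rest.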

In this assay the target is Intestinal-type alkaline phosphatase (Homo sapiens) (UniProt P09923). Put plainly: human IAP inhibitors, confirmation, biochemical, luminescence, single concentration, uHTS hits (AID 434927).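 Note: plate controls were DMSO wells with enzyme for no effect and wells lacking enzyme for full effect.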 To be noted: purified human IAP, CDP-Star luminescence, 30 min; at 8.3 µM; hits give high values.
Sequence of Intestinal-type alkaline phosphatase (Homo sapiens) (P09923 whole entry, looked up): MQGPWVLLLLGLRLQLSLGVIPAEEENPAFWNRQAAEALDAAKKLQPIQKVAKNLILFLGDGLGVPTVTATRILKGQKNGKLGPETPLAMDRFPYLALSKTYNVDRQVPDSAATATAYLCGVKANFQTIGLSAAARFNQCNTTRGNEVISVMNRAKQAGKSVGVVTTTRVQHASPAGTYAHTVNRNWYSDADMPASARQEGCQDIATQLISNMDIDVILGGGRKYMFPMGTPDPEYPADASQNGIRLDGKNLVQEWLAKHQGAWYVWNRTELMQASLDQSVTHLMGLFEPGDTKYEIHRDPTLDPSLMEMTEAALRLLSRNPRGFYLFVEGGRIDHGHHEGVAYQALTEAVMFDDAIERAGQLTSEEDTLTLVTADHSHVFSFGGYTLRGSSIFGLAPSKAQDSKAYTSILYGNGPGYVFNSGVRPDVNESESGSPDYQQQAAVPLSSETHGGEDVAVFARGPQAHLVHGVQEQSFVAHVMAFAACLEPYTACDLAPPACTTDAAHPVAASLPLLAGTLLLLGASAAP
Turning to `COc1ccccc1N(C)S(=O)(=O)c1ccc(Cl)c(C(=O)NNC(=O)c2ccccc2O)c1`, the inhibition was 59.4% (active).
The same measure for `O=C(Cc1coc2ccc3ccccc3c12)NCc1ccccc1`: 59.4% (active).
Take `Cc1ccc(O)c(-c2cc(C(=O)NCc3ccc4c(c3)OCO4)[nH]n2)c1`: the inhibition was 19.7% (active).
In the case of `COc1ccccc1C1=NN(C2=NN=C(N)Cc3ncnn32)C(O)(C(F)(F)F)C1` (stereo not drawn), the inhibition is 45.2% (active).
With `CCc1ccc(/C=N/Nc2ncnc3nc[nH]c23)cc1`, the inhibition is 33.8% (active).
Take `CC(C)CC(=O)NC(=S)NNC(=O)c1ccc(NC(=O)C2CCCCC2)cc1`: the inhibition was 62.1% (active).
As to `CCOc1cc(/C=N/NC(=O)C(=O)N/N=C/c2ccc(O)c(OCC)c2)ccc1O`, the inhibition is -47.6% (inactive).
The same measure for `Cc1cc(NC(=O)c2ccc(N3C(=O)C4C5C=CC(C5)C4C3=O)cc2)no1` (stereo not drawn): -161% (inactive); for `Cc1cc(C)cc(OCC(=O)NNC(=O)c2cc(C)[nH]n2)c1`: -94.6% (inactive); for `N#CCN1C(=S)N=C(Nc2cccc(Cl)c2)C12CCCCC2`: -55.5% (inactive).
Next, `CCOc1ccc(CC(=O)NNC(=S)NCCc2ccccc2)cc1`: 77.5% (active); `CC(C)CCNc1ncnc2c1nnn2Cc1ccccc1Cl`: 40.2% (active); `Cc1cc(=O)[nH]c(-n2[nH]c3c(c2=O)CCCC3)n1`: 55.9% (active).
Next, `O=C(COc1ccc(Br)cc1)NCCCn1ccnc1`: 50.5% (active).
Regarding `Cc1ccc(S(=O)(=O)NCCC(=O)NNC(=O)COc2ccc(Br)cc2)cc1C`, the inhibition was 41% (active).
The same measure for `N#Cc1cc(Oc2ccccc2)c(-n2nnc3ccccc32)cc1C#N`: 40.7% (active).
Next, `O=C(CSc1ncn[nH]1)NCCc1ccccc1`: -113% (inactive).
Next, `Cc1ccc(NCc2ccc([N+](=O)[O-])s2)cc1`: 26.1% (active).

As a reminder, the inhibition is the change of the read-out against control, counted positive when it falls.
